SMILES strings stand for the structures. Records with an inconclusive call do not appear. Where a call stands in place of a potency, no number is given. Activity calls are given as the source filed them. The call rests on the fitted dose curve; in most records, active means well fitted inhibition curve with a large enough effect; inconclusive means small, poorly fitted or top-dose-only effect; inactive means no such curve, though single readings can be large or run the other way.

The assay in a line: HTS Assay for Allosteric Antagonists of the Human D2 Dopamine Receptor: Hit Validation in HTRF (AID 624455).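 Further: stable D1 dopamine receptor cell line scored for blocking the D1 response.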 To be noted: Cells stably expressing D1 dopamine receptor, inhibition mode; series mostly up to 46.1 µM. An outline of the steps: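 Validation of hits used D1 receptor stably expressed in cells with HTRF detection of response inhibition; origin screen measured calcium flux following EC80 dopamine in a force-coupled, inducible Hek293 Trex D2 cell line.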
(In general: In TR-FRET formats the signal depends on donor and acceptor labels being close together.)
On to `CN(C)c1nc(N)c(C(=O)N=C(N)N)nc1Cl`, for which the Potency result was “inactive”.
As for `CN(C)c1nc2c(Br)c(Br)c(Br)c(Br)c2[nH]1`, the Potency result is “inactive”.
With `Nc1ncnc2c1ncn2[C@@H]1O[C@H](COP(=O)(O)CP(=O)(O)OP(=O)(O)O)[C@@H](O)[C@H]1O` the entry was “inactive”; with `O=C(O)CC[C@@H](C(=O)O)N1C(=O)c2ccccc2C1=O`, “inactive”; with `Nc1nc(Cl)nc2c1ncn2[C@@H]1O[C@H](CO)[C@@H](O)[C@H]1O`, “inactive”.
`CSc1ccccc1N1CCN(CCCCCC(=O)NC2CCCc3ccccc32)CC1` (stereo not drawn): the Potency entry is “inactive”.
With `CCCn1c(=O)c2[nH]c(-c3ccc(OCC(=O)NCCN)cc3)nc2n(CCC)c1=O` the entry was “inactive”; with `COc1ccc(NC(=O)/C=C/c2ccc(Cl)cc2)cc1`, “inactive”; with `OCC1O[C@H]([S-])[C@H](O)[C@@H](O)[C@@H]1O.[Au+]` (stereo partly drawn), “inactive”.
For the molecule `O=S(=O)(c1cccc2c(I)cccc12)N1CCCNCC1`, the Potency entry was “inactive”.
With `Fc1ccc(C(OCCCc2cnc[nH]2)c2ccc(F)cc2)cc1` the entry was “inactive”.
With `CCN1/C(=C/C(C)=O)Sc2ccc(OC)cc21` the entry was “inactive”; with `CCCCCCCCCCCCCCCCCC(=O)OC(CC(=O)O)C[N+](C)(C)C` (stereo not drawn), “inactive”; with `CC(C)Cc1ccc([C@H](C)C(=O)O)cc1`, “inactive”.
For `OC[C@H]1O[C@@H](n2cnc3c(NC4CCCCC4)ncnc32)[C@H](O)[C@@H]1O` the value was “inactive”; for `C#CCN1C(C)=C(C(=O)OC)C(c2cccc([N+](=O)[O-])c2)C(C(=O)OCC)=C1C` (stereo not drawn), “inactive”.
For the molecule `O=C1O/C(=C/Br)CCC1c1cccc2ccccc12` (stereo not drawn), the Potency entry was “inactive”.
On to `O=Nc1ccc2oc(=O)ccc2c1`, for which the Potency entry is “inactive”.

The values are drawn from PubChem BioAssay (NCATS).
